FLuc modulator = counter-screen for miR-21 project: firefly luciferase inhibitors or activators. purified FLuc, Km substrates, luminescence inhibition. Potency, µM (series often up to 57.5 µM), without a hit: at the highest dose activity change, negative = inhibition, usual class: inhibitors. 360,000 compounds, 6.9% hits. AID 588342;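 further: plate controls were vehicle for no effect and reference inhibitor for full effect; nearly all actives have a fitted effect of over 55% in size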
Target sequence (P08659 whole entry, looked up): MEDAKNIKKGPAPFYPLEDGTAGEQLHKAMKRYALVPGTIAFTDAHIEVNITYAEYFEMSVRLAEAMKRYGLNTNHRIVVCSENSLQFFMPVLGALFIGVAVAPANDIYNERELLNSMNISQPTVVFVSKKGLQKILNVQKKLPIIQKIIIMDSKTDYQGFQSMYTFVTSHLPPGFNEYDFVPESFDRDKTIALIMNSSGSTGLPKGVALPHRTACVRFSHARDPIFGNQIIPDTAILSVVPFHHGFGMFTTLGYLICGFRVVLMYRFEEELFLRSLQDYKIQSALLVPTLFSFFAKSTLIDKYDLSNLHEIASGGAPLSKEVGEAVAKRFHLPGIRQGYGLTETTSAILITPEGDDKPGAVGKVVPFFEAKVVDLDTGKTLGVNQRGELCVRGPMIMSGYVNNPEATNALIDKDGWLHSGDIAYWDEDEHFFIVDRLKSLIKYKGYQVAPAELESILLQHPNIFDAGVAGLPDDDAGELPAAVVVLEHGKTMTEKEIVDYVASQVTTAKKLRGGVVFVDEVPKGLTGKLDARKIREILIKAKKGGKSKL
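Biochemical qHTS of compounds, final roughly 60 µM downward over six points, against 10 nM purified firefly luciferase using Km concentrations of substrates (10 uM D-luciferin, 10 uM ATP) in Tris acetate pH 7.5 buffer; luminescence output.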
Rab9 prom act = activates the Rab9 promoter | Huh7 Rab9 promoter-luciferase reporter, luminescence, 24 h | Potency, µM (doses to about 9.22 µM), without a hit: top-dose activation, negative = inhibition, most hits filed as activators | 320,000 compounds, 2.8% hits | AID 485297; further: % of control where 0% means no effect; nearly all actives have a fitted effect of over 60% in size
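Quantitative HTS format; Huh7 Rab9-luciferase reporter cells (1500/well) receive compound 2 h post-plating, incubate 24 h at 37 °C, then get luciferase reagent for 10 min before luminescence reading.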
ELG1 genotox = genotoxicity induction in ELG1-luciferase HEK293T cells; HEK293T ELG1-luciferase reporter, luminescence, 16 h; Potency, µM (top dose mostly 46 µM), inactives show at the top dose activity change, positive = activation, usual class: activators; 330,000 compounds, 1.3% hits; AID 504466; further: % of control where 0% means no effect; nearly all actives have a fitted effect of over 60% in size
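Step 1: seed 2,000 HEK293T ELG1-luciferase cells per well. Step 2: add compound or DMSO, incubate 16 hr at 37 °C. Step 3: ONE-Glo, 30 min at room temperature, read luminescence.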
SMN2 splice enh = enhancers of SMN2 splice variant expression; HEK293 SMN2-luciferase splicing reporter, luminescence, 30-36 h; Potency, µM (series often up to 46.1 µM), inactives show at the top dose activity change, positive = activation, hits mostly activators; 210,000 compounds, 2.8% hits; AID 1458; further: % of control where 0% means no effect; nearly all actives have a fitted effect of over 55% in size
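HEK293 cells carry an SMN2 […]–luciferase reporter in which exon 7 inclusion puts luciferase in frame. Cells were plated 10-12 h before compound addition, then incubated 30-36 h at 37C. ONE-Glo luminescence was read; sodium butyrate at 4.5 mM final served as control.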
NPC1 promoter act = NPC1 promoter activation. AID 485313. 320,000 compounds, 2.4% hits. Huh7 NPC1 promoter luciferase reporter, 24 h. Potency, µM (highest dose often 9.22 µM), for inactives: at the top dose activation, hits mostly activators; further: % of control where 0% means no effect; nearly all actives have a fitted effect of over 60% in size
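Stable NPC1-promoter luciferase Huh7 line; cpd (DMSO) 24 h, 37 °C, 5% CO2; Amplite luciferase reagent 10 min RT; luminescence readout. qHTS format.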
The depositor's hits bear a star; [ ] = another dose, or the depositor's remark. Compounds with a hit are over-represented: about 7.4% of the library has one in this group of screens. The call rests on the fitted dose curve; in most records, active means well fitted curve in the direction sought with a large enough effect; inconclusive means small, poorly fitted or top-dose-only effect, or another doubt; inactive means no such curve, though single readings can be large; an effect the other way counts as inactive or inconclusive. Potency means the concentration at half of the fitted maximal effect.

What do the screens show for `CC(C)(C)c1ccc(-c2nc(NCc3cccnc3)c3ccccc3n2)cc1`?
FLuc modulator: 3.38µM*; Rab9 prom act: 21.5%; ELG1 genotox: inconclusive; SMN2 splice enh: 25.1µM*; NPC1 promoter act: inconclusive

Results for CCCCOC(=O)c1ccc(-n2nnc3c(sc4nc(C)cc(C)c43)c2=O)cc1 ?
FLuc modulator: -1.2%; SMN2 splice enh: 18.3%

What do the screens show for `O=C1c2ccccc2-c2nnc(-c3ccccc3)cc21`?
FLuc modulator: 0.477µM*; Rab9 prom act: 0.562µM*; ELG1 genotox: 9.3%; SMN2 splice enh: inconclusive; NPC1 promoter act: 1.26µM*

Results for CCC(=O)C1=C(c2ccc(F)cc2)N(C(=O)CC)n2cnnc2S1 ?
FLuc modulator: 1.8%

What do the screens show for `O=C(c1cc(-c2ccc(O)cc2)on1)N1CCCCCC1`?
FLuc modulator: 13.5µM*; Rab9 prom act: 2.51µM*; ELG1 genotox: inconclusive; NPC1 promoter act: 1.26µM*

How did O=C(NCc1ccccc1)c1ccc2c(c1)nc1n2CCOC1 do in these assays?
FLuc modulator: -10.2%

Results for CC(C)OCCCn1c(SCc2ccccc2C#N)nc2c(sc3ccccc32)c1=O ?
FLuc modulator: -4.5%

Results for CC(C)N(Cc1ccccc1)C(=O)COC(=O)/C=C/c1cnc2ccccc2n1 ?
FLuc modulator: -2.4%; Rab9 prom act: -2.5%; ELG1 genotox: -4.3%; SMN2 splice enh: 19.6%; NPC1 promoter act: -5.3%

How did CCOC(=O)c1sc(=NC(=O)c2cccs2)n(C)c1C do in these assays?
FLuc modulator: 1.35µM*; Rab9 prom act: inconclusive; ELG1 genotox: inconclusive; SMN2 splice enh: 3.16µM*; NPC1 promoter act: 0.9%

Results for c1ccc(COc2ccc3nocc3c2)cc1 ?
FLuc modulator: 7.57µM*; Rab9 prom act: 2µM*; ELG1 genotox: inconclusive; NPC1 promoter act: 3.16µM*

What do the screens show for `COc1c2c(cc3ccc(=O)oc13)CCO2`?
FLuc modulator: -0.5%; Rab9 prom act: 2.3%; ELG1 genotox: -1.7%; NPC1 promoter act: 3.8%

What do the screens show for `COc1ccc(/C=N/NC(=O)c2cc3c(OC)ccc(OC)c3[nH]2)cc1O`?
FLuc modulator: 10.7µM*; Rab9 prom act: -5.9%; ELG1 genotox: -5.1%; NPC1 promoter act: -19.2%

How did C/C(=N\Nc1cccc2cccnc12)c1ccccn1 do in these assays?
FLuc modulator: 0.338µM*; Rab9 prom act: 0.794µM*; ELG1 genotox: inconclusive; SMN2 splice enh: 2µM*; NPC1 promoter act: 3.16µM*

What do the screens show for `Cc1ccccc1C(=O)NCCSc1ccccc1`?
FLuc modulator: 9.53µM*; Rab9 prom act: 2.82µM*; ELG1 genotox: 7.31µM*; SMN2 splice enh: 12.6µM*; NPC1 promoter act: 3.55µM*

What do the screens show for `Cc1ccc(C(=O)Nc2nc(-c3nnn(-c4cccc(Cl)c4C)c3C)ns2)cc1C`?
FLuc modulator: -8.3%

Results for Cc1sc2c(c1C)C(=O)NC(c1cccc(O)c1)N2 (stereo not given) ?
FLuc modulator: 15.1µM*; Rab9 prom act: 8.3%; ELG1 genotox: 3.2%; SMN2 splice enh: inconclusive; NPC1 promoter act: -0.2%

Results for CCC1CCc2sc(C(=O)O)cc2C1 (stereo not given) ?
FLuc modulator: inconclusive; Rab9 prom act: 5.4%; ELG1 genotox: -4.9%; SMN2 splice enh: -6.5%; NPC1 promoter act: 2.5%

How did CCOC(=O)c1cc2c(nc1N)CC(C)(CC)OC2 (stereo not given) do in these assays?
FLuc modulator: inconclusive; Rab9 prom act: 3.16µM*; ELG1 genotox: 13µM*; SMN2 splice enh: inconclusive; NPC1 promoter act: inconclusive

What do the screens show for `Cc1ccccc1OCC(=O)Nn1c(COc2ccccc2)nc2ccccc2c1=O`?
FLuc modulator: 26.9µM*; Rab9 prom act: -2.2%; ELG1 genotox: 8.2%; SMN2 splice enh: 0.3%; NPC1 promoter act: 0.3%

Results for CSc1ccc(/C=N/N2CCN(c3ccccc3)CC2)cc1 ?
FLuc modulator: 4.8%; Rab9 prom act: inconclusive; ELG1 genotox: 6.5%; SMN2 splice enh: inconclusive; NPC1 promoter act: inconclusive

How did c1ccc(SCc2nc(-c3cccnc3)no2)cc1 do in these assays?
FLuc modulator: 10.7µM*; Rab9 prom act: 1.41µM*; ELG1 genotox: 3.66µM*; SMN2 splice enh: 11.2µM*; NPC1 promoter act: 2µM*

Results for CCc1ccc(NC(=O)c2cc(C(C)=O)n3ccccc23)cc1 ?
FLuc modulator: 15.1µM*

What do the screens show for `Cc1nc(Cl)sc1C(=O)Nc1ccc(C(C)(C)C)cc1`?
FLuc modulator: 10.7µM*; Rab9 prom act: -0.5%; ELG1 genotox: inconclusive; NPC1 promoter act: 24.6%

Results for Cc1cc(OCC(=O)Nc2ccncc2)ccc1Br ?
FLuc modulator: inconclusive; Rab9 prom act: -7.9%; ELG1 genotox: -4.6%; NPC1 promoter act: -0.7%

How did O=C(OCC(=O)N1CCOCC1)c1ccc2ccccc2c1O do in these assays?
FLuc modulator: 16.9µM*; Rab9 prom act: 3.98µM*; ELG1 genotox: inconclusive; NPC1 promoter act: 3.16µM*

How did O=C(CCl)Nc1c(C(=O)Nc2ccc3c(c2)OCCO3)oc2ccccc12 do in these assays?
FLuc modulator: inconclusive; Rab9 prom act: 3.98µM*; ELG1 genotox: inconclusive; NPC1 promoter act: 3.98µM*

What do the screens show for `CCN(C(=O)COc1ncnc2scc(-c3ccc(F)cc3)c12)C1CCS(=O)(=O)C1` (stereo not given)?
FLuc modulator: 3.9%; Rab9 prom act: 12.8%; ELG1 genotox: 18.4µM*; SMN2 splice enh: 6.6%; NPC1 promoter act: 0.4%

Results for O=C(N/N=C/c1ccco1)c1ccc(OCc2ccccc2)cc1 ?
FLuc modulator: -3.2%; Rab9 prom act: -5.0%; ELG1 genotox: 2.1%; NPC1 promoter act: -3.9%

What do the screens show for `COc1ccc2nc(NC(=O)CSc3nnnn3C)sc2c1`?
FLuc modulator: inconclusive; Rab9 prom act: 3.16µM*; ELG1 genotox: 14.5%; NPC1 promoter act: 2.82µM*

What do the screens show for `O=C(COC(=O)c1ccc[n+]([O-])c1)Nc1c(Br)cc([N+](=O)[O-])cc1Br`?
FLuc modulator: -4.0%; Rab9 prom act: 0.2%; ELG1 genotox: -4.9%; SMN2 splice enh: 14.1%; NPC1 promoter act: -4.5%

Results for CC(=O)c1c(C)[nH]c(C(=O)Nc2nccs2)c1C ?
FLuc modulator: 23.9µM*; Rab9 prom act: 2.82µM*; ELG1 genotox: inconclusive; SMN2 splice enh: 12.6µM*; NPC1 promoter act: inconclusive

What do the screens show for `C/C(=C\C(=O)c1ccccc1)NCc1ccc(F)cc1`?
FLuc modulator: 19µM*; Rab9 prom act: 19.9%; ELG1 genotox: 0.1%; SMN2 splice enh: -6.0%; NPC1 promoter act: 7.5%

What do the screens show for `Cc1cc([N+](=O)[O-])ccc1NC(=O)CN1C2CCC1CC(NC(=O)NC13CC4CC(CC(C4)C1)C3)C2` (stereo not given)?
FLuc modulator: 2.9%; Rab9 prom act: -43.4%; ELG1 genotox: -8.1%; NPC1 promoter act: -25.4%

Bioassay records as filed in PubChem BioAssay.
